Screening data deposited in PubChem by National Center for Advancing Translational Sciences (NCATS).
HCV inh – inhibitors of hepatitis C virus infection; AID 651820; Potency, µM (series often up to 41.8 µM), hits mostly inhibitors; Huh7.5.1 HCVcc-Cre infection, luciferase reporter, 44 h; actives 3.4% (n = 340,000)
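Compounds are dispensed onto cells plated 4 h earlier at 1,000 per well, with HCVcc-Cre virus (about 0.5 moi) added next. Following 44 h of culture, luminescent signal is measured for 15 sec after 15 min with substrate at room temperature.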
SARS PLP yeast – blocks SARS-CoV papain-like protease in a yeast assay; S. cerevisiae expressing SARS-CoV PLpro, growth rescue; Potency, µM (titrated, usually from 32.9 µM), most hits filed as activators; actives 0.19% (n = 330,000); calls by dose curve; also: nearly all actives have a fitted effect of over 55% in size
AMA1 RON2 block – disrupts binding of P. falciparum AMA1 to RON2; AlphaScreen AMA1-biotinylated RON2 peptide binding; Potency, µM (top dose mostly 58.2 µM), most hits filed as inhibitors; actives 0.2% (n = 360,000); AID 720542; also: nearly all actives have a fitted effect of over 45% in size
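AMA1 (3D7) with his tag at 25 nM final met compounds first, then biotinylated RON2 peptide at 25 nM; detection used donor plus acceptor beads, 10 µg/mL apiece, read by AlphaScreen after 30 min at room temperature.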
Pf growth 96h – inhibits malaria parasite growth, 96 h. P. falciparum luciferase reporter growth, 96 h. Potency, µM (highest dose often 28.7 µM), usual class: inhibitors. actives 6.9% (n = 320,000)
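Infected RBCs, 2% Hct / 0.05% parasitemia final; luciferase-reporter P. falciparum; cpd 96 h, 37 C, 5% CO2; luciferase detection reagent; luminescence.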
NS1 function inh – influenza NS1 inhibition; Potency, µM (highest dose often 46.1 µM); actives 0.4% (n = 270,000); calls by dose curve; also: actives are rising curves; nearly all actives have a fitted effect of over 50% in size
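Recovery from NS1-induced slow growth read by OD600 in budding yeast switched to galactose assay medium (pH 6.0, -URA) at 1:100 dilution. Compound 23 nl per well; the matching strain lacking NS1 serves as control.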
Pf growth 48h – P. falciparum growth inhibition at 48 hours (one generation); P. falciparum luciferase growth in erythrocytes, 48 h; actives 5.9% (n = 310,000); Potency, µM (doses to about 28.7 µM), most hits filed as inhibitors
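Read-out is firefly luciferase luminescence from an integrated reporter in P. falciparum, so falling signal marks reduced parasite growth. Infected erythrocytes were at 2% hematocrit and 0.1% parasitemia (final) in Albumax-supplemented RPMI 1640.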
Hits are given with their value; - = inactive; ? = inconclusive; . = no result shown; [ ] = dose if it differs, or a comment. Most compounds without a hit are left out; they make up all but 12% or so of the library. Unless noted, calls follow the shape of the dose curve; as a rule, active = well fitted curve in the direction sought with a large enough effect; inconclusive = small, poorly fitted or top-dose-only effect, or another doubt; inactive = no such curve, though single readings can be large; an effect the other way counts as inactive or inconclusive.

SMILES	HCV inh	SARS PLP yeast	AMA1 RON2 block	Pf growth 96h	NS1 function inh	Pf growth 48h
CCCCNC(=S)Nc1cccc2cnccc12	10µM	-	-	-	-	-
CC(=O)Nc1ccc(Nc2ccc(S(=O)(=O)C(F)(F)F)cc2[N+](=O)[O-])cc1	-	-	-[11.6 µM]	?	-	15µM
O=C(NC1CCCC1)C(C1CC1)n1c(-c2cc3ccccc3[nH]2)nc2ccccc21 (configuration not stated)	.	.	-	.	.	.
CC(C)CC1NC(=O)c2cc3ccccc3cc2-n2c1nc1ccc(Cl)cc1c2=O (configuration not stated)	.	.	-	.	.	.
COc1ccc(OC)c(C(O)c2coc3ccc(O)c(CN4CCOCC4)c23)c1 (configuration not stated)	?	-	-	-	?	7.38µM
COc1ccc2c(=O)c(-c3cnn(-c4ccccc4)c3)c(C)oc2c1	?	-	-	-	-	-
COc1cc2c(cc1OC)C(C(=O)Nc1ccc(F)c(Cl)c1)CC(=O)N2 (configuration not stated)	-	-	-	-	-	-
CCc1ccc2c(c1)C1(SC(NC(C)=O)=NN1C(C)=O)C(=O)N2CC (configuration not stated)	-	-	-	?	.	-
CC(C)(C)C1CCN2CCC[C@](c3ccccc3)(C1)C2OCCCO (some centres not stated)	.	.	-	.	.	.
O=C(NCc1cccnc1)C1Cc2c(-c3ccc(Cl)cc3)ccnc2O1 (configuration not stated)	.	.	-	.	.	.
O=C(O)c1ccc(CSC2CCCCC2)cc1	-	-	-	-	-	-
Fc1ccc(NC(=S)NC2CC3CCC(C2)N3Cc2ccco2)cc1 (configuration not stated)	-	-	-	-	-	-
COc1ccc(-c2csc(NC(=O)C3CC(=O)N(Cc4ccco4)C3)n2)cc1 (configuration not stated)	?	-	-	?	.	?
O=C(c1ccco1)N1CCN(C(=O)c2cc3ccccc3oc2=O)CC1	-	-	-	-	-	-
COC(=O)CSc1nc2c(c(-c3ccc(C)o3)c1C#N)CCCC2	5.6µM	-	-	-	-	-
COc1ccc(OC)c(Nc2nc(NCc3ccco3)c3ccccc3n2)c1	11.2µM	-	?	-	-	?
O=C(CCC(=O)c1ccc(Cl)cc1)OCc1nc2ccsc2c(=O)[nH]1	-	-	-	-	.	-
COc1ccc(C)cc1Nc1n[n+](-c2ccccc2)c(-c2ccc(N(C)C)cc2)s1	-	-	-	2.08µM	-	2.62µM
CCN(Cc1ccccc1)S(=O)(=O)c1ccc(S(=O)(=O)N(Cc2cccc(OC)c2)CC2CCCO2)cc1 (configuration not stated)	-	-	-	5.2µM	-	.
COc1ccc(-n2c(COc3cccc4ccccc34)nnc2SCC(=O)NCc2ccco2)cc1	?	-	-	-	?	2.94µM
CN(C)CCNc1nc2sc3c(c2c(=O)n1Cc1ccccc1)CCCCC3	11.2µM	-	-	?	-	?
CN(C)CCCN(C(=O)CCc1ccccc1)c1nc2ccc(F)cc2s1	?	-	-	?	-	?
COc1ccc(-c2nc3c(c(=O)n(C)c(=O)n3C)n2CC2CC(c3ccccc3)=NO2)cc1OC (configuration not stated)	5.62µM	.	-	.	-	.
Cc1ccc(-n2nc(C)c3c2OC(N)=C(C#N)C3c2ccco2)cc1 (configuration not stated)	-	-	?	-	?	-
COc1ccc(-c2ccc(/C=C(\NC(=O)c3ccccc3)C(=O)N3CCOCC3)o2)cc1	-	-	-	-	-	13µM
SMILES	HCV inh	SARS PLP yeast	AMA1 RON2 block	Pf growth 96h	NS1 function inh	Pf growth 48h
CCC(C)(C)n1nnnc1C(C(C)C)N(CCN1CCOCC1)Cc1cc2cccc(C)c2[nH]c1=O (configuration not stated)	-	-	-	13.1µM	-	.
COc1cc2ccccc2cc1C(=O)Nc1cccnc1	32µM	-	-	.	-	-
NC1CONC1=O (configuration not stated)	.	.	.	.	-	.
CC1CCN(CC(=O)Nc2cccc(C(=O)Nc3cccc(C(F)(F)F)c3)c2)CC1	22µM	-	-	0.93µM	-	1.3µM
CC(=O)NCc1ccc(C(=O)O)cc1	-	-	-	-	-	-
O=C(Nc1cccs1)Nc1c(F)c(F)c(F)c(F)c1F	-	-	-	-	-	?
O=C(c1noc2c1CCCC2)N1CCc2c([nH]c3ccccc23)C1c1ccccn1 (configuration not stated)	-	-	-	?	-	?
CN1OC[C@@H]2CN[C@H](c3ccc(-c4cccc(F)c4)cc3)C[C@@H]21	.	.	-	.	.	.
CNC[C@H](Cc1cccc2ccccc12)NC[C@H](CCSC)NCC1CCC(C(C)(C)C)CC1 (some centres not stated)	?	-	.	.	.	.
CN1CCN(c2ccc(NC(=O)c3ccc4c(c3)OCO4)cc2)CC1	-	-	-	-[5.75 µM]	-	-
CCN(CC)S(=O)(=O)c1ccc(N2CCOCC2)c(NC(=O)c2cc(C)cc(C)c2)c1	-	-	-	?	-	10µM
Cc1ccc(/C=C/C(=O)Nc2ccc(S(N)(=O)=O)cc2)o1	?	-	-	-	-	-
NC(=O)c1ccc(N2CCN(S(=O)(=O)c3cccs3)CC2)c([N+](=O)[O-])c1	2.24µM	-	-	.	.	.
O=S(=O)(Nc1ccc(-n2cnnn2)cc1)c1ccc(F)c(F)c1F	-	-	-	-	-	-
Cc1ccccc1Nc1nc(NCc2ccco2)c2ccccc2n1	?	-	?	-	.	?
Cc1cc(Cl)c2oc(C(=O)N3CCN(c4cccc(C)n4)CC3)c(C)c2c1	-	-	?	3.7µM	-	-
COC(=O)c1sc(N)c(C(=O)OC)c1CSc1nc2sc3c(c2c(=O)n1C)CCC3	-	-	-	1.7µM	-	?
CC1=C(CC/C(C)=N/NC(N)=S)C(C)(C)CCC1	25µM	14µM	-	-	-	?
CCOC(=O)C1CSC(CC(=O)Nc2ccc(OC(F)(F)F)cc2)C(=O)N1 (configuration not stated)	-	-	-	?	-	-
COc1ccc(C2=NN(C(=O)CCC(=O)O)C(c3ccc(OC)c(OC)c3)C2)cc1 (configuration not stated)	-	-	-	12µM	-	-
CCC(c1nnnn1CC1CCCO1)N(CCN1CCOCC1)Cc1cc2cc(C)ccc2[nH]c1=O (configuration not stated)	-	-	-	?	2.24µM	-
COc1ccc(NCc2cc(=O)oc3cc(NC(C)=O)ccc23)cc1	-	-	-	-	-	?
COc1ccc2c(c1)C(=O)[C@@H](O)[C@H](c1ccc(OC)c(Br)c1)O2	-[8.37 µM]	-	-	3.29µM	-	3.7µM
Cc1c(F)c(N2CCNC(C)C2)cc2c1c(=O)c(C(=O)O)cn2C1CC1 (configuration not stated)	.	.	.	6.7µM	.	-
CCC[C@H]1CN(c2ccc(OC)cc2)C(=O)[C@@H]1CC(=O)NC	.	.	-	.	.	.
COc1ccccc1OCC(=O)NCCNC(=O)COc1ccccc1OC	-	-	-	2.33µM	-	?
